The text below walks through data of PubChem BioAssay AID651840 (Vanderbilt Specialized Chemistry Center, 2012).

Entries with a potency or affinity are not part of this list. The source made the active and inactive calls.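 How the source made its calls: active means mean concentration giving half inhibition of the glutamate calcium response below 30 µM; inactive means the rest.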

In this test the target is Metabotropic glutamate receptor 3 (Rattus norvegicus) (UniProt P31422). Kind of test: mGlu3 NAM potency via calcium readout, dose response, mGlu3 NAM project, TREx293 cells, Galpha15, calcium flux (AID 651840). Particulars: TREx293 mGlu3/Galpha15, calcium fluorescence, glutamate EC80. On the technique in general: A change in cytosolic calcium serves as a functional read-out for many receptors and channels.
Metabotropic glutamate receptor 3 (Rattus norvegicus), sequence (P31422 whole entry, looked up): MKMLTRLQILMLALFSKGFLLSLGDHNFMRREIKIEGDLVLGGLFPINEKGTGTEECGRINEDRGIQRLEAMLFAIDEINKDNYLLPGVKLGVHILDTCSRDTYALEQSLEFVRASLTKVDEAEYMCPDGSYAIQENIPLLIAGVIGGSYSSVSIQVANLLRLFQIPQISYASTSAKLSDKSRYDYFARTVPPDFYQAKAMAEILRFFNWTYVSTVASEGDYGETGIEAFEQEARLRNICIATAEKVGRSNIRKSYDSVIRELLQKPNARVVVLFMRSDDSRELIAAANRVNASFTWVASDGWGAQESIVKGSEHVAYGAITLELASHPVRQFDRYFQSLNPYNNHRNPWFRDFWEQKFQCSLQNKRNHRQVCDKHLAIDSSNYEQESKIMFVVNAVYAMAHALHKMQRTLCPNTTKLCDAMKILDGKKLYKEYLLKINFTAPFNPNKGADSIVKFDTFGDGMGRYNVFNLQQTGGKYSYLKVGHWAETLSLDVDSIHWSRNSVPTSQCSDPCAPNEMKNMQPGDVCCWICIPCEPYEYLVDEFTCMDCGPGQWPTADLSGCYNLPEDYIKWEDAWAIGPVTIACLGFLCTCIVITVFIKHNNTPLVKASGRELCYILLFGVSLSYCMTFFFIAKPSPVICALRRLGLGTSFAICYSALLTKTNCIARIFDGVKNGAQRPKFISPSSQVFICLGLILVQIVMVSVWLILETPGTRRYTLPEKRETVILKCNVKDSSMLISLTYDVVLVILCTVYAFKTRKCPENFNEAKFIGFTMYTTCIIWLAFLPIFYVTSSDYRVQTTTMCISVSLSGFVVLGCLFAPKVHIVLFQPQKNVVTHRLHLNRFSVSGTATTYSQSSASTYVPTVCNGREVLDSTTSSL
As to `COc1ccc(C#Cc2ccc(C(=O)N3CCCC(O)(c4ccccc4)C3)cc2)cc1` (configuration not stated), the result was inactive.

Regarding `COc1ccc(C#Cc2ccc(C(=O)N3CCCC(O)(c4ccc(Cl)cc4)C3)cc2)cc1` (configuration not stated), the outcome was inactive.

For the compound `COc1ccc(C#Cc2ccc(C(=O)N3CCCC(O)(c4ccc(F)cc4)C3)cc2)cc1` (configuration not stated), the outcome was inactive.

In the case of `COc1cccc(COc2ccc(C(=O)N3CC(O)C3)cc2)c1`, the result was inactive.

In the case of `COc1ccc(C#Cc2ccc(C(=O)N3CCCC(O)(c4ccc5ccccc5c4)C3)cc2)cc1` (configuration not stated), the outcome was inactive.

`COc1ccc(C#Cc2ccc(C(=O)N3CCCC(O)(c4cccc(F)c4)C3)cc2)cc1` (configuration not stated): the outcome was inactive.

For the compound `COc1ccc(C#Cc2ccc(C(=O)N[C@@H]3CCCNC3)cc2)cc1`, the outcome was inactive.

Regarding `COc1ccc(C#Cc2ccc(C(=O)N3CCCC(O)(c4ccncc4)C3)cc2)cc1` (configuration not stated), the result was inactive.

In the case of `COc1ccc(C#Cc2ccc(C(=O)N3CCCC(O)(c4ccccc4OC)C3)cc2)cc1` (configuration not stated), the result was inactive.

Turning to `COc1ccc(C#Cc2ccc(C(=O)N3CCCC(O)(c4cccc(OC)c4)C3)cc2)cc1` (configuration not stated), the result was inactive.

For the compound `COc1ccc(C#Cc2ccc(C(=O)N3CCCC(O)(CCC4OCCCO4)C3)cc2)cc1` (configuration not stated), the result was inactive.

With `O=C(c1ccc2cc(-c3cccc(-c4ccccc4)c3)ccc2c1)N1CCCC(CO)C1` (configuration not stated), the result was inactive.
